From PubChem BioAssay (NCI)
The panel holds about 79,000 compounds, 15% with a hit somewhere; the sample as a whole holds those more often. A number with no mark means an inactive call. Activity calls are given as the source filed them. No stated cut-off is given here; in the data, active means growth inhibition above about 70%; inactive means the rest.

Assays:
[1] = NCI Yeast Anticancer Drug Screen. Data for the rad50 strain (AID 155);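 further: 0% = growth of vehicle-only cultures of the same strain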; details: S. cerevisiae rad50 strain growth inhibition, active compounds read high
In short: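 Relative growth inhibition (compound vs vehicle) was measured in yeast with a defined repair-gene alteration.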

[2] = NCI Yeast Anticancer Drug Screen. Data for the mec2-1 strain (AID 157); details: S. cerevisiae mec2-1 strain, active compounds read high
In short: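 Readout is yeast growth inhibition, normalised to vehicle-treated controls, in the mec2-1 strain exposed to compound.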

[3] = NCI Yeast Anticancer Drug Screen. Data for the sgs1 mgt1 strain (AID 161);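 further: 0% = growth of cultures given vehicle only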; details: S. cerevisiae sgs1 mgt1 strain, active compounds read high
In short: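 Yeast cells carrying a defined DNA-repair defect were exposed to test compounds. Growth inhibition was measured relative to vehicle-treated controls.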

[4] = NCI Yeast Anticancer Drug Screen. Data for the cln2 rad14 strain (AID 165);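 further: 0% = growth equal to vehicle treated cultures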; details: S. cerevisiae cln2 rad14 strain, active compounds read high
In short: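 Relative to vehicle controls, growth inhibition of compound-treated cln2 rad14 yeast was recorded.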

[5] = NCI Yeast Anticancer Drug Screen. Data for the bub3 strain (AID 167); details: S. cerevisiae bub3 mutant strain, active compounds read high
In short: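 Screening used yeast with an engineered genetic alteration affecting cell cycle control. Compound-exposed cultures were compared with vehicle cultures, and reduced growth was taken as inhibition.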

[6] = NCI Yeast Anticancer Drug Screen. Data for the mlh1 rad18 strain (AID 175); details: S. cerevisiae mlh1 rad18 strain growth inhibition, active compounds read high
In short: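 Test agents were incubated with a yeast strain of defined genotype (DNA damage repair defect). Inhibition of growth was derived by comparison with vehicle-exposed cultures.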

[7] = at 5.0 µM (retest, dose inferred, filed as 0.5)
[8] = at 50.0 µM (retest, dose inferred, filed as 5.0)

| SMILES | growth inhibition [1, 7] | growth inhibition [1, 8] | growth inhibition ([1]; at 50.0 µM) | growth inhibition [2, 7] | growth inhibition [2, 8] | growth inhibition ([2]; at 50.0 µM) | growth inhibition [3, 7] | growth inhibition [3, 8] | growth inhibition ([3]; at 50.0 µM) | growth inhibition [4, 7] | growth inhibition [4, 8] | growth inhibition ([4]; at 50.0 µM) | growth inhibition [5, 7] | growth inhibition [5, 8] | growth inhibition ([5]; at 50.0 µM) | growth inhibition [6, 7] | growth inhibition [6, 8] | growth inhibition ([6]; at 50.0 µM) |
| --- | --- | --- | --- | --- | --- | --- | --- | --- | --- | --- | --- | --- | --- | --- | --- | --- | --- | --- |
| c1ccc2[nH]c(CN(CCN(Cc3nc4ccccc4[nH]3)Cc3nc4ccccc4[nH]3)Cc3nc4ccccc4[nH]3)nc2c1 | 97% (active) | 95% (active) | 91.1% (active) | 97% (active) | 97% (active) | 91.5% (active) | 99% (active) | 96% (active) | 91% (active) | 99% (active) | 94% (active) | 90.3% (active) | 99% (active) | 95% (active) | 89% (active) | 96% (active) | 93% (active) | 89.7% (active) |
| CC(=O)NC1=C(Sc2ccc([N+](=O)[O-])cc2)C(=O)c2ccccc2C1=O | 96% (active) | 98% (active) | 61.4% | 98% (active) | 96% (active) | 11.1% | 98% (active) | 99% (active) | 21.9% | 46% | 13% | -18.1% | 75% (active) | 5% | 62% | 98% (active) | 99% (active) | 51.5% |
| O=C1OCCCN1/N=C/c1ccc([N+](=O)[O-])o1 | 16% | 59% | 82% (active) | 4% | 31% | 55% | 10% | 65% | 84.8% (active) | 2% | 32% | 42.3% | 8% | 62% | 52.3% | 24% | 78% (active) | 89.2% (active) |
| O=C1C2=C(CCCC2)C(=O)C(Cl)C1Cl (stereo not given) | 36% | 98% (active) | 97.8% (active) | 32% | 99% (active) | 99.3% (active) | 24% | 99% (active) | 99.5% (active) | 9% | 99% (active) | 99.1% (active) | 56% | 99% (active) | 99.5% (active) | 62% | 99% (active) | 99.5% (active) |
| CCCCC(CC)CNc1ncnc2c1cnn2C (stereo not given) | 1% | 92% (active) | 36.7% | -3% | 91% (active) | -1.45% | 1% | 94% (active) | 91.7% (active) | -10% | 89% (active) | 20.9% | 0% | 96% (active) | 48.4% | 14% | 96% (active) | 32.8% |
| CC(=O)SC(C[N+](=O)[O-])c1ccc2c(c1)OCO2 (stereo not given) | 55% | 91% (active) | 91% (active) | 69% | 100% (active) | 93% (active) | 53% | 99% (active) | 93.5% (active) | 44% | 57% | 91.3% (active) | 63% | 96% (active) | 92.5% (active) | 59% | 97% (active) | 90.3% (active) |
| Nc1cccc2c1C(=O)c1cccc(Cl)c1C2=O | 31% | 83% (active) | 87.7% (active) | 3% | 16% | 11.8% | 0% | 14% | 21.1% | 1% | 2% | -82% | 5% | 21% | 58% | 11% | 30% | 50.3% |
| O=C1C(c2ccc(Br)cc2)=[N+]([O-])c2ccccc21 | 9% | 94% (active) | 93.5% (active) | 12% | 84% (active) | 87.3% (active) | 10% | 94% (active) | 93.8% (active) | -4% | 47% | 85.5% (active) | 19% | 94% (active) | 96.4% (active) | 11% | 91% (active) | 95.8% (active) |
| O=C(Nc1nnc(-c2ccccc2)s1)c1cc(=O)c2cc(Cl)ccc2o1 | -3% | 45% | 99.3% (active) | 0% | 58% | 99.7% (active) | -3% | 78% (active) | 99.5% (active) | 6% | 62% | 98.8% (active) | 4% | 77% (active) | 99.4% (active) | 2% | 71% (active) | 98.9% (active) |
| O=C(O)CCC(=O)NNc1ccccc1 | 8% | 68% | 57.9% | -1% | 66% | 85.9% (active) | 12% | 58% | 61.9% | 8% | 81% (active) | 83.2% (active) | 14% | 91% (active) | 90.3% (active) | 20% | 94% (active) | 86.1% (active) |
